# Results reported in paper PMC7862700, “An all-to-all approach to the identification of sequence-specific readers for epigenetic DNA modifications on cytosine”.
# What was measured:
# Assay in all cases: DAPPL (digital affinity profiling via proximity ligation, sequencing); 10 mM Tris-HCl pH 7.5, 50 mM NaCl, 1 mM DTT, 4% glycerol, room temperature, 30 min; GST-TFs on glutathione beads, 16-mer random dsDNA library, 0.1% formaldehyde crosslink after washing; high values mean tight binding
# Details in all cases: protein: recombinant; tags: N-terminal GST; dsDNA, one strand shown
# FLI1 = target: T1, FLI1 (Homo sapiens, UniProt Q01543 1-452)
# T1 sequence: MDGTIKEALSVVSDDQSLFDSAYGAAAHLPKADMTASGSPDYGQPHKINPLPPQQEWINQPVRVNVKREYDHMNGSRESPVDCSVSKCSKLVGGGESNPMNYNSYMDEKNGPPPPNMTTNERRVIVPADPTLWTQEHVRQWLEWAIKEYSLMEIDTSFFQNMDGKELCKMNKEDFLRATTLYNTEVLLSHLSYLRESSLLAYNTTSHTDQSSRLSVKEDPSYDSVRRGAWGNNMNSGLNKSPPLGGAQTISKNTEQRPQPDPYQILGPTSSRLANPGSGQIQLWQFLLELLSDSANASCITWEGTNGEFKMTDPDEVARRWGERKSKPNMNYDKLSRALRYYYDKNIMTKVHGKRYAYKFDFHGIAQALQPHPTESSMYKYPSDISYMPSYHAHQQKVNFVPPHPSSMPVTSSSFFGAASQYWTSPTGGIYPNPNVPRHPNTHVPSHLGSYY
# Procedure, shortened: (§1)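 Binding signal is defined as a hexamer's read frequency for one factor over its frequency for the tag-only sample. To obtain reads, GST-fused human transcription factors were expressed in yeast, captured on glutathione beads, barcoded with DNA and pooled with that sample. Pools met 200 nmole of a 16-mer random double-stranded DNA library in Tris/NaCl/DTT/glycerol buffer for 30 min at room temperature before washing, 0.1% formaldehyde crosslinking, proximity ligation (BsaI/T4 ligase, 1 h, 37 °C), PCR and Illumina NextSeq500 sequencing.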
# ELK1 = target: T2, ELK1 (Homo sapiens, UniProt P19419 1-428)
# T2 sequence: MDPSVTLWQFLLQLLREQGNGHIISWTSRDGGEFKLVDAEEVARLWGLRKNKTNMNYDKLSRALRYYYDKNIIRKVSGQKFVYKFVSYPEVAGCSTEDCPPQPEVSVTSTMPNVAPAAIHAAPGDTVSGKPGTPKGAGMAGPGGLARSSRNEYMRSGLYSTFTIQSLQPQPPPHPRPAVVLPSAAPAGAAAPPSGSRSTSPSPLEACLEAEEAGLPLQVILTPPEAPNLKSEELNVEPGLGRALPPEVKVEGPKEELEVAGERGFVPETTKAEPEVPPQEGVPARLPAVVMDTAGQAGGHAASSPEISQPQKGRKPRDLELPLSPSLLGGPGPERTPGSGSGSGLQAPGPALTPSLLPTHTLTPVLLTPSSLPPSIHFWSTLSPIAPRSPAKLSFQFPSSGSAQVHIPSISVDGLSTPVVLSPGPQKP
# Procedure, shortened: as §1
# GABPA = target: T3, GABPA (Homo sapiens, UniProt Q06546 1-454)
# T3 sequence: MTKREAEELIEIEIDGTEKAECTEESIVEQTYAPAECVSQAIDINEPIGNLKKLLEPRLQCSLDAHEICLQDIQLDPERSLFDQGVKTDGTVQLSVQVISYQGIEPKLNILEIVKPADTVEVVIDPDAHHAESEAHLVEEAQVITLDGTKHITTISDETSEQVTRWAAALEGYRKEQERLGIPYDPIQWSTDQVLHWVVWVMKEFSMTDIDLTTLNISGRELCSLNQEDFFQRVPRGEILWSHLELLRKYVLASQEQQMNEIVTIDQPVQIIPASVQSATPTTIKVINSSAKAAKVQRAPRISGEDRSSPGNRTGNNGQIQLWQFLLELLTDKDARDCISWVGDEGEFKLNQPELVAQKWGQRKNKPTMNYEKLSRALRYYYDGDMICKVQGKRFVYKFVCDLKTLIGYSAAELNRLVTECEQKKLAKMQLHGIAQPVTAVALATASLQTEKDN
# Procedure, shortened: as §1
# ERG = target: T4, ERG (Homo sapiens, UniProt P11308 1-479)
# T4 sequence: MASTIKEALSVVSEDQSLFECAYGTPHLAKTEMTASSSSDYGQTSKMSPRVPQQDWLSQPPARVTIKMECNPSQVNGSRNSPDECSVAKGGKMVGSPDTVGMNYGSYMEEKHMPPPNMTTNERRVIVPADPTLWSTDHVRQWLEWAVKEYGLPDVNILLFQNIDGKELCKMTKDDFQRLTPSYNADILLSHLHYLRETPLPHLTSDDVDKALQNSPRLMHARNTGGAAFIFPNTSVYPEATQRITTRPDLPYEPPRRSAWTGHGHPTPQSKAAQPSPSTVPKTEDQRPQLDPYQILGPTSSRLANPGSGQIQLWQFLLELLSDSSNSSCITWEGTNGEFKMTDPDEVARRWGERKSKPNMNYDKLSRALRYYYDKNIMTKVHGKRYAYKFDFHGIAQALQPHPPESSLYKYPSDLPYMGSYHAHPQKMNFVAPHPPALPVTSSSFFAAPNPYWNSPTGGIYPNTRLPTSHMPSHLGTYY
# Procedure, shortened: as §1
# ELF1 = ELF1 (Homo sapiens, UniProt P32519 1-619)
# ELF1, sequence (P32519 whole entry): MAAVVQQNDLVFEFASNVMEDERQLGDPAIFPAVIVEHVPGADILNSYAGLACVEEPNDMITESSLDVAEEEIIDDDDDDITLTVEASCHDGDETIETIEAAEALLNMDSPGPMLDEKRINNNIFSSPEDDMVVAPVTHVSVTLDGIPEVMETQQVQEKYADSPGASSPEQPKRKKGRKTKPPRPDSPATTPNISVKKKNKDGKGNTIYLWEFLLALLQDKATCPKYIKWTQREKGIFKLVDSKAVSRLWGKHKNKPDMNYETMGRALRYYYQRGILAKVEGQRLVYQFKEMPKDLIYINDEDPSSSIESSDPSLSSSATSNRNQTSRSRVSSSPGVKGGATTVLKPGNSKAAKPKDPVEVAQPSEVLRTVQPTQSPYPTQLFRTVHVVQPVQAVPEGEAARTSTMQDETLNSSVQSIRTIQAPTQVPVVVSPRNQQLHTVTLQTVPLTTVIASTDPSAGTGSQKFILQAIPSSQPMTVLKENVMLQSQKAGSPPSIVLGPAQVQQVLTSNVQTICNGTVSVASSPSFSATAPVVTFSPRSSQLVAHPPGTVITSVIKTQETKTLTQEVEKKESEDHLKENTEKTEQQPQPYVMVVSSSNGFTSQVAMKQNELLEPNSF
# Procedure, shortened: as §1
# EHF = target: T5, EHF (Homo sapiens, UniProt Q9NZC4 1-300)
# T5 sequence: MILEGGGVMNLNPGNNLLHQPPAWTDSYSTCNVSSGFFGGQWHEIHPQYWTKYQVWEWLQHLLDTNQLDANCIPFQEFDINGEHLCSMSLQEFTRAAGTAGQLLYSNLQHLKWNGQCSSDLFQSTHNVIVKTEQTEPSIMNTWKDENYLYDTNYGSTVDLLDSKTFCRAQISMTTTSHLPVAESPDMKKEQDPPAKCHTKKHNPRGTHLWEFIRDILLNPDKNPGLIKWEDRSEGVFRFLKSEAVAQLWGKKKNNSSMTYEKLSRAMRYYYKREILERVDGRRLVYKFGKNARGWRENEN
# Procedure, shortened: as §1
# SPI1 = SPI1 (Homo sapiens, UniProt P17947 1-270)
# Procedure, shortened: as §1
# SPIB = SPIB (Homo sapiens, UniProt Q01892 1-262)
# SPIB, sequence (Q01892 whole entry): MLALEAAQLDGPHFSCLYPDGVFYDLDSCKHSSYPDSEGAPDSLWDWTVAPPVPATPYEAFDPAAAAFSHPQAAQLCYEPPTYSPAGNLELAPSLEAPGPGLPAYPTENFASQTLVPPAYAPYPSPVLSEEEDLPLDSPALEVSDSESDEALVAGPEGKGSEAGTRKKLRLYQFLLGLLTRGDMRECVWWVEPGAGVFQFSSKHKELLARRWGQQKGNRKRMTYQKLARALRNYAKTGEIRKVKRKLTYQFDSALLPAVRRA
# Procedure, shortened: as §1
# ELK3 = target: T6, ELK3 (Homo sapiens, UniProt P41970 1-407)
# T6 sequence: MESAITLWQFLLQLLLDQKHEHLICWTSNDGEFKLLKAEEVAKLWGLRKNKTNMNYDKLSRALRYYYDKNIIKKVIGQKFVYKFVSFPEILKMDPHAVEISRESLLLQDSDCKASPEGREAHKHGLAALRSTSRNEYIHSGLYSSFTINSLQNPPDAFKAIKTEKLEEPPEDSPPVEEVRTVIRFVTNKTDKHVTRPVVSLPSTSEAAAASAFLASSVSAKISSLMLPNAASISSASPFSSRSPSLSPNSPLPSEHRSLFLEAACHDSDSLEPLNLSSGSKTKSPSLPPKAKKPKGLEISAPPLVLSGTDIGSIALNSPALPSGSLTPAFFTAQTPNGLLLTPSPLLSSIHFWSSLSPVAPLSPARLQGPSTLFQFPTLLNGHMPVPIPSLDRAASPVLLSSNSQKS
# Procedure, shortened: as §1
# FEV = target: T7, FEV (Homo sapiens, UniProt Q99581 1-238)
# T7 sequence: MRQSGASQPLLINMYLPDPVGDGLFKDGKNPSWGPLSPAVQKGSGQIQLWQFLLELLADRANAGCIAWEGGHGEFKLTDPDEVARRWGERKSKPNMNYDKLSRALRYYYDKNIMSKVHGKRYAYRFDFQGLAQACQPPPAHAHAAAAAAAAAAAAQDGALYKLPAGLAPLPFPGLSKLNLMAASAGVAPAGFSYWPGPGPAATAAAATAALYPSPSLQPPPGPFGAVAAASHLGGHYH
# Procedure, shortened: as §1
# ETV5 = ETV5 (Homo sapiens, UniProt P41161 1-510)
# ETV5, sequence (P41161 whole entry): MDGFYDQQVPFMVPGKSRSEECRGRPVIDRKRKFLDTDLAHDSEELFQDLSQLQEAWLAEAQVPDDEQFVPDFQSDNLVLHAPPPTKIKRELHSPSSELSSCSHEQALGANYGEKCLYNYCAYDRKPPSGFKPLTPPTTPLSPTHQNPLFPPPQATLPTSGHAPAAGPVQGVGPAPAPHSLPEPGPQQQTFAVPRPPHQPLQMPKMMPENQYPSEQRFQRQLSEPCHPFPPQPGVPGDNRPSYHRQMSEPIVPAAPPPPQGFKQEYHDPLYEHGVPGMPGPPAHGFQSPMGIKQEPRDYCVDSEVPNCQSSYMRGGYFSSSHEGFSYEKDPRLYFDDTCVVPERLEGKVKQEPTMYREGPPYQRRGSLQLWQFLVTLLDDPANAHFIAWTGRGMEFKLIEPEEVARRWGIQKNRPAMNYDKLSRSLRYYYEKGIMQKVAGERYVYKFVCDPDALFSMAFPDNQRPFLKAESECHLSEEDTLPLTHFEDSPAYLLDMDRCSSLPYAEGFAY
# Procedure, shortened: as §1
# ELF4 = ELF4 (Homo sapiens, UniProt Q99607 1-663)
# ELF4, sequence (Q99607 whole entry): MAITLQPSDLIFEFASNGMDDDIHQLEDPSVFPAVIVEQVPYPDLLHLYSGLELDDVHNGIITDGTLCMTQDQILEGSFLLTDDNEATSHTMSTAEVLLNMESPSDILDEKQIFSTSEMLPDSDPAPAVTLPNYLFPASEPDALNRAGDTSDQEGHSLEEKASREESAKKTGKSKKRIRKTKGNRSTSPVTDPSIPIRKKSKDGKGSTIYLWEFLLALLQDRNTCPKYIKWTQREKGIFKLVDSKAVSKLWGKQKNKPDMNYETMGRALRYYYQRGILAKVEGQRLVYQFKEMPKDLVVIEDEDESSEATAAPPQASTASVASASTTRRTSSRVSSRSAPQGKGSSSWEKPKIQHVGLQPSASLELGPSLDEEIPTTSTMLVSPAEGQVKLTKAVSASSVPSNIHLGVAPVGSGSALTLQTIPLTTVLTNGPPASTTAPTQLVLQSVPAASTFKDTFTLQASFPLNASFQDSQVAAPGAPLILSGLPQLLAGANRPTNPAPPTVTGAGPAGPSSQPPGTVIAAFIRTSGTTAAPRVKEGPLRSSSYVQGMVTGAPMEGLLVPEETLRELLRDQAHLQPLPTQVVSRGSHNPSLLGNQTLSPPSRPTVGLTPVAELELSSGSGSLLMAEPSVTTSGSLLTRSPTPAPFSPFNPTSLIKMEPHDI
# Procedure, shortened: as §1
# ETV1 = ETV1 (Homo sapiens, UniProt P50549 1-477)
# ETV1, sequence (P50549 whole entry): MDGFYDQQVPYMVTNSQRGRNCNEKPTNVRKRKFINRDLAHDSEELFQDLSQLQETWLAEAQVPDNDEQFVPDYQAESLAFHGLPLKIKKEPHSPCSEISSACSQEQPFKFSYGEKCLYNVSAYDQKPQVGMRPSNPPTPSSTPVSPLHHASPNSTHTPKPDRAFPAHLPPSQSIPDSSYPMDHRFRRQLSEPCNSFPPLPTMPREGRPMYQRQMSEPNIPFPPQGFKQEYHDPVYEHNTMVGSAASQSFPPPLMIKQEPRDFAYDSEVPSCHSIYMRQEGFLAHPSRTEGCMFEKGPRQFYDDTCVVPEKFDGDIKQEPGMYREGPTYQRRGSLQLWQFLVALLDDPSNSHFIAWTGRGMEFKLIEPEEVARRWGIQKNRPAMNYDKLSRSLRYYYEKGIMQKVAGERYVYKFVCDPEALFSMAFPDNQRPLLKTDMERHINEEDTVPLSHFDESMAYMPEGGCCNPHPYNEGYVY
# Procedure, shortened: as §1
# ERF = target: T8, ERF (Homo sapiens, UniProt P50548 1-548)
# T8 sequence: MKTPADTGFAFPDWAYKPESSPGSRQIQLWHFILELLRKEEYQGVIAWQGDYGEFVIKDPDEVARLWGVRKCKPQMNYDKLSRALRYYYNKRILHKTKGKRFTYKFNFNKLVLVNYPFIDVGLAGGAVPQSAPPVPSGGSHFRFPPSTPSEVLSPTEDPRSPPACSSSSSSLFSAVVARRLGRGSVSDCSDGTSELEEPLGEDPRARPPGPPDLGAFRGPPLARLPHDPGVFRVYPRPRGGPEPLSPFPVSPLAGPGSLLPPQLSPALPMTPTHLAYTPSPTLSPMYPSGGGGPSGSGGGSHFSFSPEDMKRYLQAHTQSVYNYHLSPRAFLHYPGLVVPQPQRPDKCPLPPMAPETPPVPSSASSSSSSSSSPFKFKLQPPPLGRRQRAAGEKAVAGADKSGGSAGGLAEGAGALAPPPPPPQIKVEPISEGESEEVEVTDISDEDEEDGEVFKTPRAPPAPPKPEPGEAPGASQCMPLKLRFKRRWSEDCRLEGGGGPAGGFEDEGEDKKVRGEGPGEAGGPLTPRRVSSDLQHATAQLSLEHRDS
# Procedure, shortened: as §1
# ETV3L = target: T9, ETV3L (Homo sapiens, UniProt Q6ZN32 1-361)
# T9 sequence: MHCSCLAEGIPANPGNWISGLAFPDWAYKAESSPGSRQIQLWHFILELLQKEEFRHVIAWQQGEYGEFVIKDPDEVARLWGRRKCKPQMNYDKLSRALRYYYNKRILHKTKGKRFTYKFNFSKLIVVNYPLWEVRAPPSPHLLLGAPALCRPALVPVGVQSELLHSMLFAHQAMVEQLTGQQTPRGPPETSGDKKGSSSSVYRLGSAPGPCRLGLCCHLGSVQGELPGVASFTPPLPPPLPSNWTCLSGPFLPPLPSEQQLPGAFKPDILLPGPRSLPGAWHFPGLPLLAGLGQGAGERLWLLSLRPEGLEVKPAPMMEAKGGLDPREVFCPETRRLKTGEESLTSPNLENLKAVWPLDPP
# Procedure, shortened: as §1
# ETS2 = target: T10, ETS2 (Homo sapiens, UniProt P15036 1-469)
# T10 sequence: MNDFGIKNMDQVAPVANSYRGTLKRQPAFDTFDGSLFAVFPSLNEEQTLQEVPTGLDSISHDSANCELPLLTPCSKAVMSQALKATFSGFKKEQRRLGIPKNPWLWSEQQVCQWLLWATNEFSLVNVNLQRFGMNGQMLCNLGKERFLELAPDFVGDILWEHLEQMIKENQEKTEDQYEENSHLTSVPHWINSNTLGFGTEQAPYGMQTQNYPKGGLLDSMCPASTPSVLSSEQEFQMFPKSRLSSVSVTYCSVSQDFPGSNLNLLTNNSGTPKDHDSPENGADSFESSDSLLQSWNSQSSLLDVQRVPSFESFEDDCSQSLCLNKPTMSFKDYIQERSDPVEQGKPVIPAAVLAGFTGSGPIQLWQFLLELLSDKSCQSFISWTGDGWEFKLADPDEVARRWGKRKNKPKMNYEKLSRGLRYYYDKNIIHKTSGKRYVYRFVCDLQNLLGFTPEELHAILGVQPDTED
# Procedure, shortened: as §1
# SPDEF = target: T11, SPDEF (Homo sapiens, UniProt O95238 1-335)
# T11 sequence: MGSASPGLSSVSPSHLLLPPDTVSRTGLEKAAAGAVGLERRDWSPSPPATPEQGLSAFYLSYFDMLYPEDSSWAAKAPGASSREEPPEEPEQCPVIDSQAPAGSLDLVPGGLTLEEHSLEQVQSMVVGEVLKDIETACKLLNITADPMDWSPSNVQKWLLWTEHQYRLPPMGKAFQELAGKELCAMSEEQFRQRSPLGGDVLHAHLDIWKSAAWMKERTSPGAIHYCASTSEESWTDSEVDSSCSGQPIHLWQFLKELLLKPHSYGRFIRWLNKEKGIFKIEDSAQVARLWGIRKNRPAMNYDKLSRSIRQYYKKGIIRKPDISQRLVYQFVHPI
# Procedure, shortened: as §1
# ETV3 = target: T12, ETV3 (Homo sapiens, UniProt P41162-2 1-143)
# T12 sequence: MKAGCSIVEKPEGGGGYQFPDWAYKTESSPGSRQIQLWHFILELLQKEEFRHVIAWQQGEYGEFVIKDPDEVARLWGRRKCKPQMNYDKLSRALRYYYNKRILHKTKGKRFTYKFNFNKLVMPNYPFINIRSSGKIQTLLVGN
# Procedure, shortened: as §1
sequence,measurement,setting,value
GCAATT,binding signal,FLI1,"1.17 fold enrichment (6-mer frequency, TF over GST control)"
same,binding signal,ELK1,"1.15 fold enrichment (6-mer frequency, TF over GST control)"
same,binding signal,GABPA,"1.14 fold enrichment (6-mer frequency, TF over GST control)"
same,binding signal,ERG,"1.02 fold enrichment (6-mer frequency, TF over GST control)"
same,binding signal,ELF1,"1.06 fold enrichment (6-mer frequency, TF over GST control)"
same,binding signal,EHF,"1.09 fold enrichment (6-mer frequency, TF over GST control)"
same,binding signal,SPI1,"1.23 fold enrichment (6-mer frequency, TF over GST control)"
same,binding signal,SPIB,"1.21 fold enrichment (6-mer frequency, TF over GST control)"
same,binding signal,ELK3,"1.05 fold enrichment (6-mer frequency, TF over GST control)"
same,binding signal,FEV,"1.14 fold enrichment (6-mer frequency, TF over GST control)"
same,binding signal,ETV5,"1.12 fold enrichment (6-mer frequency, TF over GST control)"
same,binding signal,ELF4,"1.12 fold enrichment (6-mer frequency, TF over GST control)"
same,binding signal,ETV1,"1.06 fold enrichment (6-mer frequency, TF over GST control)"
same,binding signal,ERF,"1.2 fold enrichment (6-mer frequency, TF over GST control)"
same,binding signal,ETV3L,"1.08 fold enrichment (6-mer frequency, TF over GST control)"
same,binding signal,ETS2,"1.09 fold enrichment (6-mer frequency, TF over GST control)"
same,binding signal,SPDEF,"1.06 fold enrichment (6-mer frequency, TF over GST control)"
same,binding signal,ETV3,"1.18 fold enrichment (6-mer frequency, TF over GST control)"
